Data published in article PMC4552634, “A New Set of Chemical Starting Points with Plasmodium falciparum Transmission-Blocking Potential for Antimalarial Drug Discovery” (PLoS ONE, 2015).
Among all 13,000 compounds or so, about 3,200 (25%) showed an effect of 50% or more. The list shows a part of the results.

Tested on: P. falciparum stage V gametocytes
Parameters: BacTiter-Glo ATP luminescence viability of purified stage V gametocytes in 384-well plates, per cent inhibition versus DMSO
Conditions: 48 h, 5 µM; inhibitor

Row | SMILES | % Inhibition [%]
1 | Cc1ccc(Nc2nnc(SCC(=O)Nc3ccc(CN4CCCC4)cc3)s2)cc1 [TCMDC-125043] | 65.4
2 | CC(C)(C)c1cc(Cn2ccnc2)cc(C(C)(C)C)c1O [TCMDC-131317] | -23.04
3 | CC(=NNC(=S)NC(C)(C)C)c1ccccn1 [TCMDC-137783] | 15.81
4 | O=C(Nc1ccc(S(=O)(=O)N2CCCCCC2)cc1)c1cc(-c2ccccc2O)n[nH]1 [TCMDC-125203] | -36.28
5 | CC(C)C[C@H](NC(=O)c1cc2ccccc2s1)C(=O)N[C@H]1CCN(Cc2ccc(OCCCN(C)C)c(Cl)c2)C1 [TCMDC-140291] | 44.54
6 | Cc1noc(C)c1-c1cccc(CNCc2ccc(-c3ccc(-c4nc5cccc(C)c5[nH]4)cc3)cc2)c1.O=C(O)C(F)(F)F [TCMDC-133061] | -10.97
7 | CCCC(C)Nc1nc(C)cc(N[C@@H](Cc2ccccc2)C(=O)Nc2ccc(OC)cc2)n1 (stereo partly shown) [TCMDC-134881] | -19.42
8 | CC(C)c1ccc(C2CCN(CCCCNC(=O)c3ccc(NC(=O)c4ccc(C(F)(F)F)cc4)cc3)CC2)c(O)c1 [TCMDC-138527] | 105.5
9 | COc1cc2c(c(OC)c1[N+](=O)[O-])C=CC1(O2)N(C)c2ccc([N+](=O)[O-])cc2C1(C)C (stereo not shown) [TCMDC-124133] | 52.65
10 | CC(=O)Nc1ccc(S(=O)(=O)N(Cc2cccc(Oc3ccccc3)c2)C2CCN(C/C=C(\C)CCC=C(C)C)CC2)cc1 [TCMDC-139619] | 47.01
11 | CN1CCC(c2csc3ccc(NC(=O)Nc4ccc(-c5ccncc5)c5ccccc45)cc23)CC1 [TCMDC-139229] | 21.21
12 | O=C(Nc1ccc(Cn2nc(Cl)c(N3CCCNCC3)cc2=O)cc1)Nc1ccc(-c2ccccc2)cc1 [TCMDC-141696] | -10.1
13 | CCCCNc1c(C(=O)OCC)c(C)nc2c1[nH]c1ccccc12 [TCMDC-131541] | -37.58
14 | Cc1cc(N2CCN(CC3CCN(C)CC3)CC2)nc(Nc2ccc(Cl)cc2)n1 [TCMDC-137012] | 55.47
15 | CS(=O)(=O)NCCCNCc1ccc(-c2cccc(-c3nc4ccc(C(F)(F)F)cc4[nH]3)c2)cc1 [TCMDC-133087] | 6.297
16 | N#Cc1ccc2c(c1)CCN(CCCn1c(-c3ccc4ccccc4c3)nc3ccncc31)CC2 [TCMDC-135551] | 19.09
17 | FC(F)(F)c1cccc2c(NN=Cc3ccccc3)ccnc12 [TCMDC-142025] | 48.45
18 | O=C(/C=C/c1ccc(Cl)c(Cl)c1)NCCCCCCN1CCN(C(=O)Nc2cc(F)cc(F)c2)CC1 [TCMDC-135832] | -49.78
19 | OC(CNCc1ccccc1OCc1ccccc1)c1cc(C(F)(F)F)cc(C(F)(F)F)c1 (stereo not shown) [TCMDC-140300] | -49.16
20 | COC(=O)C(=O)c1c(-c2ccccc2)c(-c2ccc(OC)c(OC)c2)c2c3cc(OC)c(OC)cc3ccn12 [TCMDC-125088] | 26.26
21 | Oc1ccc(-c2nc3c(N4CCN(Cc5ccccc5)CC4)cccc3n2C2CCNCC2)cc1 [TCMDC-132125] | 4.567
22 | COc1ccc2nccc([C@@H](O)CN3CCC(NCc4cnc5snnc5c4)C(F)C3)c2c1 (stereo partly drawn) [TCMDC-141752] | 25.48
23 | COc1ccc(CCN(C)CCOc2ccc(NC(=O)c3cccc4c(=O)c5cc(SC)ccc5[nH]c34)cc2)cc1OC [TCMDC-131958] | 53.19

Row | SMILES | % Inhibition [%]
24 | CN(C)Cc1cccc(-c2ccc(NC(=O)c3ccc4c(=O)n(Cc5cnn(C)c5)cnc4c3)cc2)c1 [TCMDC-132370] | -68.25
25 | O=C(NCCCCCN1CCC(c2c[nH]c3ccccc23)CC1)Nc1cccc(Br)c1 [TCMDC-139116] | -20.19
26 | CCN(CC)C(=O)C(=O)c1c[nH]c2ccc(Cl)cc12 [TCMDC-131976] | 21.68
27 | Cc1cc(-c2ccc(CNCc3ccc(F)cc3)cc2)ccc1S(=O)(=O)NCCN1CCCC1 [TCMDC-132291] | 38.43
28 | CCc1ccc(OCc2ccccc2C(=O)Nc2ccc3nc(C)cc(N)c3c2)cc1 [TCMDC-125882] | 102.8
29 | CS(=O)(=O)c1ccc2c(c1)CCN(CCC1CCC(NC(=O)c3cc4cccc(Br)c4[nH]3)CC1)CC2 (stereo not shown) [TCMDC-141425] | -26.4
30 | O=S(=O)(c1c(Cl)cc(Cl)cc1Cl)N1CCCCC(c2ccc(C(F)(F)F)cc2)=N1 [TCMDC-134541] | 71.02
31 | CCC(NC[C@@H](O)[C@H](Cc1ccccc1)NC(=O)c1cc(C2CCCC2)cc(N2CCCC2=O)c1)c1cccc(Cl)c1 (stereo partly drawn) [TCMDC-135265] | 4.239
32 | Cc1cccc2[nH]c(-c3cccc(-c4cccc(NC(=O)C(C)CN(C)C)c4)c3)nc12 (stereo not shown) [TCMDC-137110] | -50.7
33 | Cc1ccc(C(=O)Cn2nc(-c3ccc(C)c(S(=O)(=O)N4CCCC4)c3)ccc2=O)cc1 [TCMDC-124704] | -26.21
34 | CS(=O)(=O)Nc1cccc(-c2cnc3[nH]cc(-c4ccc(CCC(=O)O)cc4)c3c2)c1 [TCMDC-136222] | -32.54
35 | CC(=O)N1N=C(c2ccc(Cl)cc2)Sc2c1nc(-c1ccccc1)n2C(C)=O [TCMDC-124899] | 80.4
36 | O=S(=O)(NCCN1CCCC1)c1cccc(-c2ccc(CNCc3ccc(F)cc3)cc2)c1 [TCMDC-132289] | 105.2
37 | COc1ccc(Nc2nccc(NCCNC(=O)Nc3ccccc3F)n2)cc1 [TCMDC-133645] | -48.4
38 | CN(C)CCCOc1ccc(CCCCc2ccc(Cl)cc2C(=O)c2ccccc2)cc1 [TCMDC-131856] | 31.42
39 | COc1cc2c(cc1OC)CN(CCc1ccc(NC(=O)c3cc4cc(Cl)ccc4[nH]3)cc1)CC2 [TCMDC-138249] | -9.297
40 | OCC1CCN(Cc2cccc(-c3ccc(-c4nc5ccc(C(F)(F)F)cc5[nH]4)cc3)c2)CC1 [TCMDC-133123] | 76.36
41 | O=C(NCCN1CCCC1)c1cccc(Nc2nccc(Nc3ccc(Oc4ccccc4)cc3)n2)c1 [TCMDC-138602] | -15.16
42 | CCSc1ccccc1CON1C(N)=NC(N)=NC1(C)C [TCMDC-131324] | 26.32
43 | COc1ccc(CNC2Cc3ccccc3C2)cc1-c1ccc(S(=O)(=O)NCCc2ccccn2)s1 [TCMDC-132255] | 98.81
44 | CCCCCCCN1CCC(NC(=O)Nc2ccnc3ccc(OC)cc23)C(CO)C1.O=C(O)C(=O)O (stereo not shown) [TCMDC-139969] | -36.82
45 | Cn1cncc1CCCN(Cc1ccc(-c2ccc(C(F)(F)F)cc2)cc1)C(=O)Cn1c(CCc2cccc(F)c2F)cc(=O)c2cccnc21 [TCMDC-141502] | -3.632
46 | C=C[C@H]1CN2CC[C@H]1C[C@H]2[C@H](OS(=O)(=O)O)c1ccnc2ccccc12 [TCMDC-138341] | 14.93
